Measurements as given in PubChem BioAssay AID1159580 (chemical genetic matrix, 2015).
Out of some 5,500 compounds screened, about 2,000 (36%) were called active. Roughly 18% stayed inconclusive and do not appear here. Rule as the data show it: active = normalized growth mostly below about 0.91 (no sharp cut-off); inconclusive = no clear call, values can overlap the other calls; inactive = mostly above about 0.92. The list shows a part of the results.

Assay: chemical genetic growth profiling, strain panel (AID 1159580);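 also: tested at 20 µM; growth read once vehicle control cultures reached saturation at 30 °C; 1 = growth at the plate median or of vehicle wells; lower values mean less growth of the strain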
Conditions: growth OD

Measured: normalized growth

CC1(C)C(=O)[C@@H]2C[C@@]3(O)C4=CC(=O)O[C@@H](c5ccoc5)[C@]4(C)CCC3[C@@](C)(C2=O)[C@H]1CC(=O)O (some centres not stated)
inactive: S. cerevisiae deletion strains, locus YJR066W, strain TOR1, active compounds read low 0.941 | S. cerevisiae deletion strains, locus YKL009W, strain mrt4, active compounds read low 0.998 | S. cerevisiae deletion strains, locus YKL068W, active compounds read low 1 | S. cerevisiae deletion strains, locus YKL085W, strain MDH1 (second series), active compounds read low 0.99 | S. cerevisiae deletion strains, locus YKL085W, strain MDH1, active compounds read low 0.99 | S. cerevisiae deletion strains, locus YKL160W, strain elf1, active compounds read low 1.01 | S. cerevisiae deletion strains, locus YKR001C, strain vps1, active compounds read low 0.992 | S. cerevisiae deletion strains, locus YKR026C, strain gcn3, active compounds read low 1.01 | S. cerevisiae deletion strains, locus YKR091W, strain srl3, active compounds read low 1 | S. cerevisiae deletion strains, locus YLL001W, strain dnm1, active compounds read low 1.01 | S. cerevisiae deletion strains, locus YLL026W, active compounds read low 1.01 | S. cerevisiae deletion strains, locus YLL041C, strain sdh2, active compounds read low 1.01 | S. cerevisiae deletion strains, locus YLR027C, strain aat2, active compounds read low 1.01 | S. cerevisiae deletion strains, locus YLR039C, strain RIC1, active compounds read low 1.1 | S. cerevisiae deletion strains, locus YLR058C, strain SHM2, active compounds read low 1.01 | S. cerevisiae deletion strains, locus YLR102C, strain apc9, active compounds read low 0.997 | S. cerevisiae deletion strains, locus YLR113W, strain HOG1, active compounds read low 0.986 | S. cerevisiae deletion strains, locus YLR221C, strain rsa3, active compounds read low 1.01 | S. cerevisiae deletion strains, locus YLR258W, strain gsy2, active compounds read low 0.996 | S. cerevisiae deletion strains, locus YLR262C, strain YPT6 (second series), active compounds read low 1.01 | S. cerevisiae deletion strains, locus YLR262C, strain YPT6, active compounds read low 1.08 | S. cerevisiae deletion strains, locus YLR268W, strain sec22, active compounds read low 1 | S. cerevisiae deletion strains, locus YLR320W, strain mms22, active compounds read low 0.995 | S. cerevisiae deletion strains, locus YLR330W, strain CHS5, active compounds read low 1 | S. cerevisiae deletion strains, locus YLR342W, strain FKS1, active compounds read low 0.997 | S. cerevisiae deletion strains, locus YLR357W, strain rsc2, active compounds read low 1 | S. cerevisiae deletion strains, locus YLR370C, strain arc18, active compounds read low 1.01 | S. cerevisiae deletion strains, locus YLR371W, strain rom2, active compounds read low 1.01 | S. cerevisiae deletion strains, locus YLR384C, strain iki3, active compounds read low 0.992 | S. cerevisiae deletion strains, locus YLR418C, strain cdc73, active compounds read low 1 | S. cerevisiae deletion strains, locus YML016C, strain PPZ1, active compounds read low 1 | S. cerevisiae deletion strains, locus YML032C, strain rad52, active compounds read low 0.983 | S. cerevisiae deletion strains, locus YML120C, strain ndi1, active compounds read low 1.02 | S. cerevisiae deletion strains, locus YML124C, strain tub3, active compounds read low 1 | S. cerevisiae deletion strains, locus YMR058W, strain fet3, active compounds read low 1.02 | S. cerevisiae deletion strains, locus YMR078C, strain ctf18, active compounds read low 0.985 | S. cerevisiae deletion strains, locus YMR125W, strain sto1, active compounds read low 0.997 | S. cerevisiae deletion strains, locus YMR129W, active compounds read low 1 | S. cerevisiae deletion strains, locus YMR205C, strain PFK2, active compounds read low 0.999 | S. cerevisiae deletion strains, locus YMR223W, strain ubp8, active compounds read low 0.99 | S. cerevisiae deletion strains, locus YMR231W, strain pep5, active compounds read low 0.976 | S. cerevisiae deletion strains, locus YMR263W, strain SAP30, active compounds read low 1.02 | S. cerevisiae deletion strains, locus YMR307W, strain GAS1, active compounds read low 1.06 | S. cerevisiae deletion strains, locus YNL067W, strain RPL9B, active compounds read low 1 | S. cerevisiae deletion strains, locus YNL071W, strain lat1, active compounds read low 1.01 | S. cerevisiae deletion strains, locus YNL128W, strain TEP1, active compounds read low 1.02 | S. cerevisiae deletion strains, locus YNL183C, strain NPR1, active compounds read low 0.946 | S. cerevisiae deletion strains, locus YNL209W, strain ssb2, active compounds read low 1.03 | S. cerevisiae deletion strains, locus YNL233W, strain BNI4, active compounds read low 1.02 | S. cerevisiae deletion strains, locus YNL248C, strain rpa49, active compounds read low 1.02 | S. cerevisiae deletion strains, locus YNL250W, strain rad50, active compounds read low 1 | S. cerevisiae deletion strains, locus YNL271C, strain bni1, active compounds read low 1 | S. cerevisiae deletion strains, locus YNL298W, strain CLA4, active compounds read low 0.977 | S. cerevisiae deletion strains, locus YNL307C, strain MCK1, active compounds read low 0.99 | S. cerevisiae deletion strains, locus YNL322C, strain KRE1 (second series), active compounds read low 0.999 | S. cerevisiae deletion strains, locus YNR049C, strain mso1, active compounds read low 0.999 | S. cerevisiae deletion strains, locus YNR052C, strain pop2, active compounds read low 0.984 | S. cerevisiae deletion strains, locus YOL006C, strain TOP1, active compounds read low 1.09 | S. cerevisiae deletion strains, locus YOL012C, strain htz1 0.886 | S. cerevisiae deletion strains, locus YOL147C, strain pex11, active compounds read low 0.995 | S. cerevisiae deletion strains, locus YOR001W, strain rrp6, active compounds read low 1.03 | S. cerevisiae deletion strains, locus YOR061W, strain CKA2, active compounds read low 1.01 | S. cerevisiae deletion strains, locus YOR069W, strain VPS5, active compounds read low 1.01 | S. cerevisiae deletion strains, locus YOR070C, strain gyp1, active compounds read low 1.01 | S. cerevisiae deletion strains, locus YOR080W, strain dia2, active compounds read low 1 | S. cerevisiae deletion strains, locus YOR083W, strain WHI5, active compounds read low 1 | S. cerevisiae deletion strains, locus YOR106W, strain vam3, active compounds read low 1.01 | S. cerevisiae deletion strains, locus YOR136W, strain idh2, active compounds read low 0.989 | S. cerevisiae deletion strains, locus YOR144C, strain elg1, active compounds read low 0.989 | S. cerevisiae deletion strains, locus YOR184W, strain ser1, active compounds read low 1.01 | S. cerevisiae deletion strains, locus YOR231W, strain MKK1, active compounds read low 0.998 | S. cerevisiae deletion strains, locus YOR265W, strain rbl2, active compounds read low 1.02 | S. cerevisiae deletion strains, locus YOR270C, strain vph1, active compounds read low 1.06 | S. cerevisiae deletion strains, locus YOR290C, strain snf2, active compounds read low 1.01 | S. cerevisiae deletion strains, locus YOR316C, strain cot1, active compounds read low 0.994 | S. cerevisiae deletion strains, locus YPL051W, strain arl3, active compounds read low 1.05 | S. cerevisiae deletion strains, locus YPL078C, strain atp4, active compounds read low 1.01 | S. cerevisiae deletion strains, locus YPL106C, strain sse1, active compounds read low 1.04 | S. cerevisiae deletion strains, locus YPL240C, strain hsp82, active compounds read low 1.01 | S. cerevisiae deletion strains, locus YPL241C, strain CIN2, active compounds read low 1.01 | S. cerevisiae deletion strains, locus YPL256C, strain CLN2, active compounds read low 0.984 | S. cerevisiae deletion strains, locus YPR119W, strain clb2, active compounds read low 0.991 | S. cerevisiae deletion strains, locus YPR141C, strain kar3, active compounds read low 1.01 | S. cerevisiae deletion strains, locus YPR163C, strain tif3, active compounds read low 0.99 | S. cerevisiae deletion strains, locus YPR167C, strain met16, active compounds read low 1 | S. cerevisiae deletion strains, strain wtn01, active compounds read low 1.01 | S. cerevisiae strains, strain wild type, active compounds read low 1.01
